Screening data (PubChem)
Shown are actives, neighbours in structure and some others; about 3.2% of the full set was active somewhere.
MsrA act = bovine methionine sulfoxide reductase A activation | purified bovine MsrA, absorbance read-out | activation, % at 10.6 µM | actives 0.3% (n = 360,000); in the data active = activation above about 7.5%;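 note: 0% = vehicle and 100% = reference activator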
PG9 Ab binder = small molecules binding HIV-1 gp120 antibody PG9; TR-FRET gp120-PG9 antibody binding; inhibition, % at 6.7 µM; actives 0.43% (n = 360,000); in the data active = inhibition above about 8.5%
sPLA2-III inh = Blocks human group III sPLA2 activity. inhibition, % at 12.2 µM. actives 0.56% (n = 370,000). Q9NZ20. QFRET BODIPY PC-A2 liposome hydrolysis, fluorescence;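 active = inhibition above mean plus 3 SD of compounds lying within the high and low control bounds, cut at about 19% in these data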;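 note: 0% = median of test compound wells and 100% = no enzyme DMSO wells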
Target sequence (Q9NZ20 whole entry, looked up): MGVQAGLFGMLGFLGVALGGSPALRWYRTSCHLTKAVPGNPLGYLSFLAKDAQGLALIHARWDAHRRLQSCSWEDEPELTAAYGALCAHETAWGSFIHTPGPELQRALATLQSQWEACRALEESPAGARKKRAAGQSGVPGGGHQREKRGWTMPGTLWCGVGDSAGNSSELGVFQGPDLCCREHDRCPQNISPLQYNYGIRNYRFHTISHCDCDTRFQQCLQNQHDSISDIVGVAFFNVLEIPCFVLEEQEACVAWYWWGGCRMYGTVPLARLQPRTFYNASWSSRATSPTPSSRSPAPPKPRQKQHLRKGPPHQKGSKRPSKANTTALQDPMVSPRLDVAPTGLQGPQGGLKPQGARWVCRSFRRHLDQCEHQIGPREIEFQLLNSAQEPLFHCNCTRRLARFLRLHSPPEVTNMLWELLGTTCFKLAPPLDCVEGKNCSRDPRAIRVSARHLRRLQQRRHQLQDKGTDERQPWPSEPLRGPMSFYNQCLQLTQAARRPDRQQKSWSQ
rCAG binder = binds r(CAG) RNA repeats; r(CAG) RNA repeat, TO-PRO-1 dye displacement fluorescence; inhibition, % at 3 µM; actives 1.3% (n = 370,000); AID 651821;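 active = inhibition above the plate cutoff, the mean of all test compounds on that plate plus 3 SD, cut at about 35% in these data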;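 note: 0% = DMSO alone and 100% = 100 µM mitoxantrone as full dye displacement; higher means more dye released from RNA so lower well fluorescence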
MsrA inh = bovine MsrA inhibition | purified bovine MsrA, absorbance read-out | inhibition, % at 15.5 µM | actives 0.75% (n = 360,000) | AID 651718; in the data active = inhibition above about 4.5%;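 note: 0% = vehicle wells with enzyme and 100% = reference inhibitor wells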
sPLA2 confirm = human GIII-sPLA2 inhibition, confirmation. shares compounds with sPLA2-III inh. recombinant hGIII-sPLA2, BODIPY PC-A2 QFRET fluorescence. inhibition, % at 12.2 µM. actives 34% (n = 2,000). AID 743280;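 active = mean inhibition across triplicates above the hit cutoff set in the earlier primary screen, cut at about 19% in these data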;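 note: 0% = enzyme with DMSO and 100% = DMSO wells lacking enzyme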
BODIPY interf = counter-screen for HGIII-sPLA2 inhibitors: 535nm fluorescence interference; shares compounds with sPLA2-III inh; BODIPY FL product fluorescence interference, QFRET; inhibition, % at 12.2 µM; actives 8.5% (n = 2,000); AID 743282;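 active = average inhibition above the solvent-only control mean plus 3 SD, cut at about 6% in these data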;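 note: 0% = DMSO with substrate plus product and 100% = DMSO with substrate alone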
535nm interf DR = 535nm optical interference dose response, HGIII-sPLA2 counter-screen | shares compounds with sPLA2-III inh | BODIPY FL product fluorescence interference, cell-free | IC50, µM | 240 tested, under 10 active;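 active = IC50 at or below 10 µM; inactive = IC50 above 10 µM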
The depositor's hits bear a star.

What do the screens show for `NC(N)=NC(=S)Nc1ccc(Cl)cc1`?
MsrA act: -0.2; PG9 Ab binder: -2.3; sPLA2-III inh: 21.5*; rCAG binder: -3.7; MsrA inh: 0.5; sPLA2 confirm: 17.9; BODIPY interf: -3.6

How did O=C(O)c1cccc(N/N=C/c2cccc3ccccc23)c1 do in these assays?
MsrA act: -2.7; PG9 Ab binder: -2.5; sPLA2-III inh: -6.4; rCAG binder: 11.7; MsrA inh: -1.2

Results for O=C(NC(=S)NNC(=O)c1ccccc1O)c1cccnc1 ?
MsrA act: 3.5; PG9 Ab binder: -0.5; sPLA2-III inh: 33.1*; rCAG binder: -1.9; MsrA inh: 1.9; sPLA2 confirm: 16.1; BODIPY interf: -4.0

Results for COc1ccc(C(C#N)=Cc2ccc(N(C)CCC#N)cc2)cc1 ?
MsrA act: -4.0; PG9 Ab binder: 1.2; sPLA2-III inh: -1.9; rCAG binder: 3.1; MsrA inh: 1.9

How did Cc1cccc(-n2c3nc(=O)[nH]c(=O)c-3cc3cc([N+](=O)[O-])ccc32)c1 do in these assays?
MsrA act: -2.7; PG9 Ab binder: -0.5; sPLA2-III inh: 25.2*; rCAG binder: 3.7; MsrA inh: 0.1; sPLA2 confirm: 19.5*; BODIPY interf: 6.6*

What do the screens show for `CCCCC(=O)NC(c1ccc(N(CC)CC)cc1)c1ccc2cccnc2c1O` (stereo not given)?
MsrA act: -7.0; PG9 Ab binder: -1.3; sPLA2-III inh: 14.9; rCAG binder: 4.1; MsrA inh: 0.1

How did CCn1c(CSCc2ccc(Cl)cc2)n[nH]c1=S do in these assays?
MsrA act: -7.8; PG9 Ab binder: -0.9; sPLA2-III inh: 19.2*; rCAG binder: -3.2; MsrA inh: -0.9; sPLA2 confirm: 25.6*; BODIPY interf: 3.0

Results for Cc1ccc(NC(=S)c2ccc(N(C)C)cc2)cc1 ?
MsrA act: -4.3; PG9 Ab binder: -7.8; sPLA2-III inh: 24.9*; rCAG binder: 3.0; MsrA inh: 0.9; sPLA2 confirm: 15.6; BODIPY interf: 1.5

What do the screens show for `O=C(Cn1nnc(-c2ccncc2)n1)Nc1ccc(Cl)cc1`?
sPLA2-III inh: -4.3; rCAG binder: 2.2

Results for O=c1c2c3c(sc2nc(N2CCNCC2)n1CCc1ccccc1)CCCCC3 ?
MsrA act: -1.6; PG9 Ab binder: -0.1; sPLA2-III inh: 19.7*; rCAG binder: 11.1; MsrA inh: 0.7; sPLA2 confirm: 1.6; BODIPY interf: -32.2

How did COc1ccc(OC)c(C(=O)COC(=O)c2ccc([N+](=O)[O-])o2)c1 do in these assays?
MsrA act: 0.1; PG9 Ab binder: -3.5; sPLA2-III inh: -10.2; rCAG binder: 1.5; MsrA inh: 0.6

What do the screens show for `O=C(Nc1nc2ccc(F)cc2s1)c1ccc([N+](=O)[O-])o1`?
MsrA act: -4.9; PG9 Ab binder: -1.0; sPLA2-III inh: -6.9; rCAG binder: 1.5; MsrA inh: 0.9

What do the screens show for `CC(/C=C1\SC(=S)N(CCC(=O)Nc2ccc(O)cc2)C1=O)=C\c1ccccc1`?
MsrA act: -4.7; PG9 Ab binder: -0.9; sPLA2-III inh: 19.2*; rCAG binder: 19.4; MsrA inh: 1.8; sPLA2 confirm: -3.2; BODIPY interf: 4.2

Results for CCN(CC)c1ccc(-c2nc3cnccn3c2NC2CCCC2)cc1 ?
MsrA act: -12.8; PG9 Ab binder: -0.9; sPLA2-III inh: 21.2*; rCAG binder: 0.1; MsrA inh: -0.6; sPLA2 confirm: 27.0*; BODIPY interf: -11.9

How did COc1ccc(NC(=O)NNC(=O)c2cc(C3CC3)nc3ccccc23)c(OC)c1 do in these assays?
MsrA act: -2.6; PG9 Ab binder: 0.3; sPLA2-III inh: -20.4; rCAG binder: 6.1; MsrA inh: 1.0

How did O=C(NNC(=S)Nc1ccc(C(=O)O)c(O)c1)c1ccncc1 do in these assays?
MsrA act: 0.7; PG9 Ab binder: -5.5; sPLA2-III inh: 20.5*; rCAG binder: 9.5; MsrA inh: 3.4; sPLA2 confirm: 6.2; BODIPY interf: -3.1

How did O=C1C(Nc2ccccc2)=C(N2CCCCC2)C(=O)c2ccccc21 do in these assays?
MsrA act: -2.9; PG9 Ab binder: 0.4; sPLA2-III inh: 3.2; rCAG binder: 1.1; MsrA inh: 0.8

Results for COCc1cn(-c2ccc3c(c2)[C@@]2(CC(=O)N(C)C2c2ccccc2)C(=O)N3CC(C)C)nn1 (stereo not given in full) ?
sPLA2-III inh: 4.2; rCAG binder: -3.1

What do the screens show for `COc1ccc(NC(=S)c2ccc(N(C)C)cc2)cc1`?
MsrA act: -4.5; PG9 Ab binder: -1.3; sPLA2-III inh: 19.8*; rCAG binder: -1.2; MsrA inh: 2.3; sPLA2 confirm: 9.7; BODIPY interf: -4.8

What do the screens show for `NC(Cc1ccc(C(F)(F)F)cc1)c1csc(Nc2ccc(C(=O)NCc3ccco3)cn2)n1` (stereo not given)?
MsrA act: -5.7; PG9 Ab binder: 1.2; sPLA2-III inh: 7.7; rCAG binder: 20.6; MsrA inh: 1.1

How did Cc1ccc2nc(-c3ccccn3)c(Nc3ccccc3C)n2c1 do in these assays?
MsrA act: -2.9; PG9 Ab binder: -0.3; sPLA2-III inh: 26.5*; rCAG binder: -2.8; MsrA inh: -0.1; sPLA2 confirm: 23.6*; BODIPY interf: -17.7

Results for Cc1ccc(-n2cc[nH]c2=S)c(C)c1 ?
MsrA act: -1.8; PG9 Ab binder: -0.7; sPLA2-III inh: 4.0; rCAG binder: -3.5; MsrA inh: 2.0

How did CC(C)C(=O)N[C@H]1[C@H](O)CCC[C@@]12C(=O)N(Cc1ccccc1)c1ccccc12 do in these assays?
sPLA2-III inh: 6.4; rCAG binder: 1.7

What do the screens show for `Cc1cc(Cl)nc(Cl)c1C(=O)NCCc1ccccc1`?
MsrA act: -2.8; PG9 Ab binder: -2.2; sPLA2-III inh: -0.4; rCAG binder: 0.0; MsrA inh: -0.4

Results for CC(C)C[C@@H]1COc2cc(Br)ccc2S(=O)(=O)N1Cc1cn(Cc2ccccc2)nn1 ?
sPLA2-III inh: 9.5; rCAG binder: 4.0

What do the screens show for `Cc1cccc(CS(=O)(=O)c2ncc(Cl)c(C(=O)Nc3c(C)cccc3C)n2)c1`?
MsrA act: -4.8; PG9 Ab binder: 1.7; sPLA2-III inh: -0.5; rCAG binder: -0.2; MsrA inh: 1.4

Results for C#CCCC(=O)O[C@H]1CCC[C@@]2(C(=O)N(Cc3ccccc3)c3ccccc32)[C@H]1NC(=O)CCc1ccccc1 ?
sPLA2-III inh: -8.6; rCAG binder: 2.7

Results for CC(=O)NN1C(=O)/C(=C2/Sc3ccc(Cl)cc3N2C)SC1=S ?
MsrA act: -5.0; PG9 Ab binder: 3.1; sPLA2-III inh: 20.0*; rCAG binder: 4.4; MsrA inh: 1.1; sPLA2 confirm: 15.6; BODIPY interf: -0.5
